Compound activity: PubChem, The Scripps Research Institute Molecular Screening Center
Rows were chosen to be rich in hits. Some 4.5% of all compounds tested hit in one or more screens of this group.
hgDAF-12 ag: hgDAF-12 agonism, primary luciferase screen; HEK293 GAL4-hgDAF12 UAS-luciferase reporter, agonist luminescence; normalized to butyrate control; activation, % at 6.8 µM; 370,000 tested, 1.8% active;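 active = activation above a cutoff set at the mean of all screened compounds plus 3 SD, cut at about 10% in these data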
DAX1 inh-1: NR0B1 (DAX1) inhibition; P51843; HEK293 Gal4-DAX1 luciferase reporter, luminescence; inhibition, % at 6.75 µM; 340,000 tested, 0.99% active;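 active = inhibition above the mean over all tested compounds plus 3 SD, cut at about 4.2% in these data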;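 note: inhibition shows as a rise in luminescence from relieved DAX1 repression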
Target sequence (P51843 207-470 limits assumed): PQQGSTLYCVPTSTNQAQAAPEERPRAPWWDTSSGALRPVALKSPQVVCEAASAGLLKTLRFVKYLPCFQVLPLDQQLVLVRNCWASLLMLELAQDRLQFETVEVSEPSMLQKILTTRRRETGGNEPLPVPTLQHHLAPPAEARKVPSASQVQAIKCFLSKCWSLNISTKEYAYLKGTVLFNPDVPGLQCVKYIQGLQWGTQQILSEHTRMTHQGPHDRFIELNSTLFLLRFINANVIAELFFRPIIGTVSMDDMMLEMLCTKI
ssDAF12 agonist: activates DAF-12 receptor from parasite S. stercoralis; HEK293 ssDAF-12/GRIP1 lit1-tk-luc reporter, luminescence; % of 3 µM dafachronic acid response; activation, % at 6.8 µM; 370,000 tested, 1% active; AID 652126;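 active = activation above the mean over all tested compounds plus 3 SD, cut at about 0.9% in these data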
DAX1 inh-2: DAX1 (NR0B1) inhibition, primary screen. HEK293T StAR-luciferase reporter, SF-1/DAX-1 repression relief. 370,000 tested, 1.1% active. inhibition, % at 6.8 µM;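 active = inhibition above the mean over all tested compounds plus 3 SD, cut at about 3.6% in these data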;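 note: higher inhibition means more luminescence from relief of DAX-1 repression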
hcDAF-12 act: activates DAF-12 receptor from parasite H. contortus. 370,000 tested, 1.4% active. HEK293 hcDAF-12 lit1-tk-luc reporter, luminescence; 0% DMSO, 100% Δ7-dafachronic acid. activation, % at 6.8 µM;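 active = activation above the mean of all tested compounds plus 3 SD, cut at about 5.5% in these data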
FXN GAA850 act: increases GAA850 frataxin promoter reporter activity. HEK293 lucGAA850 FXN promoter luciferase reporter, 24 h; percent of 10 µM SAHA response. activation, % at 6 µM. AID 540364. 360,000 tested, 0.56% active;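 active = activation above the average of all compounds screened plus 3 SD, cutoff fixed separately per campaign, cut at about 7.5% in these data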
GAA30 FXN cntr: counter-screen for GAA850 frataxin promoter activators: GAA30 promoter activation | 1,900 tested, 66% active | AID 588350 | shares compounds with FXN GAA850 act | activation, % at 6 µM | HEK293 lucGAA30 FXN promoter luciferase, 24 h; DMSO = 0%, 5 µM ipriflavone = 100%;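 active = mean activation above the mean of solvent-only control wells plus 3 SD, cut at about 22% in these data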;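 note: counterscreen of GAA850 promoter hits where activity marks nonselective or luminescence artifacts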
FXN GAA850 conf: confirmation of GAA850 frataxin (FXN) promoter activators | 1,900 tested, 86% active | activation, % at 6 µM | shares compounds with FXN GAA850 act | HEK293 lucGAA850 FXN promoter luciferase reporter, 24 h; 100% = activation by SAHA | AID 588351;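 active = mean activation above a set limit taken from the primary screen, cut at about 8% in these data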
Each line names hits and unclear results; the compound was inactive in the other large screens (follow-up assays come after a bar, where shown).

COc1ccc(C(CNC(=O)CCC(=O)c2ccc(C)s2)N2CCOCC2)cc1 (stereo unspecified)	none
COCCN1CCCc2nc(-c3ccc(F)cc3)ccc21	none (no result: DAX1 inh-1, FXN GAA850 act)
COc1ccc(CCNC(=O)c2cc3c(=O)n4cccc(C)c4nc3n(Cc3ccco3)c2=N)cc1OC	FXN GAA850 act 13 | GAA30 FXN cntr inactive | FXN GAA850 conf inactive
COC(=O)[C@]12C[C@H](CC(=O)NCC3CCCCC3)C(=O)N(CCC3=CCCCC3)C1=C[C@H](C1CCCC1)O[C@@H]2C	none (no result: DAX1 inh-1, FXN GAA850 act)
CN(C)c1ccc(C(C#N)c2ccc(Cl)cc2)nn1 (stereo unspecified)	none
CCOC(=O)CC[C@@]1(C(=O)OCC)C[C@@H](CC(=O)NCc2cccc3ccccc23)C(=O)N2CCCC=C21	none (no result: DAX1 inh-1, FXN GAA850 act)
CCOc1ccc(OCCOCCNCCOC)cc1	none
C=CCNc1nc(Cl)nc(Nc2ccc(OC)cc2)n1	ssDAF12 agonist 1.3, FXN GAA850 act 8.1 | GAA30 FXN cntr 64 | FXN GAA850 conf 25
COC(=O)C1CCN(c2nc3ccccc3nc2C(C#N)C(=O)OCC(C)C)CC1 (stereo unspecified)	none
O=C(COC(=O)c1cccnc1)c1ccc(Cl)cc1	FXN GAA850 act 11.1 | GAA30 FXN cntr 21.9 | FXN GAA850 conf inactive
CSc1ncnc2c1ncn2CCCN[C@H](C)c1cccc2ccccc12	FXN GAA850 act 9.6 | GAA30 FXN cntr inactive | FXN GAA850 conf 9.8
C[C@@H]1CN([C@H](C)CO)C(=O)CCCn2nncc2CO[C@H]1CN(C)Cc1cccc(C(F)(F)F)c1	none
Nc1nnc(-c2ccc(F)cc2)s1	none
CCN1CCN(c2cc3c(nn2)Oc2ccccc2N3C)CC1	hgDAF-12 ag 12, FXN GAA850 act 8.4 | GAA30 FXN cntr 140 | FXN GAA850 conf 42
C=CCn1c(COc2ccc(Cl)cc2)nnc1SCC(=O)c1ccc(-c2ccccc2)cc1	none (no result: DAX1 inh-1, FXN GAA850 act)
CCCc1cc(C(=O)Nc2cccc(C(C)=O)c2)no1	hcDAF-12 act 5.9, FXN GAA850 act 25 | GAA30 FXN cntr 76 | FXN GAA850 conf 23
NC(=O)[C@@H]1CCCN1C(=O)c1ccc2nc(Cc3ccccc3F)oc2c1	none
CC(C)C(=O)N1CCC1(C)C(=O)NCc1ccc(F)cc1Cl (stereo unspecified)	none (no result: DAX1 inh-1)
CCn1cc(/C=C/C(=O)c2ccc(O)cc2)c(C)n1	hgDAF-12 ag 15, DAX1 inh-1 13, FXN GAA850 act 8.7 | GAA30 FXN cntr 102 | FXN GAA850 conf 24
CN(CC(=O)Nc1ccc(F)cc1)C(=O)Cn1cnc2ccc(Cl)cc2c1=O	none
O=C(/C=C\c1ccc(-c2ccccc2)o1)c1ccccc1	FXN GAA850 act 11.7 | GAA30 FXN cntr 67.4 | FXN GAA850 conf 27.1
Cc1cccc(CNC(=O)NC2CCCCN(Cc3cccc(Cl)c3)C2=O)c1 (stereo unspecified)	none (no result: DAX1 inh-1, FXN GAA850 act)
COc1ccc(Cl)cc1-c1nc(N)nc(N(C)C)n1	none
CC1OC(CCc2cccc(Cl)c2)Cc2[nH]c(=S)[nH]c(=O)c21 (stereo unspecified)	none (no result: DAX1 inh-1, FXN GAA850 act)
Oc1ccc(-c2csc(Nc3ncccn3)n2)cc1O	FXN GAA850 act 16 | GAA30 FXN cntr 108 | FXN GAA850 conf 45
O=[N+]([O-])c1ccc(Sc2cccc3cccnc23)c([N+](=O)[O-])c1	FXN GAA850 act 22 | GAA30 FXN cntr inactive | FXN GAA850 conf inactive
O=C(Nc1ccc2ccccc2n1)Nc1ccccc1F	none
Nc1c(Cl)ncnc1N/N=C/c1ccc(O)cc1	FXN GAA850 act 7.8 | GAA30 FXN cntr 52.3 | FXN GAA850 conf 13.9
COc1cc(/C=N/Nc2ccnc(=O)[nH]2)ccc1O	FXN GAA850 act 7.7 | GAA30 FXN cntr 30.9 | FXN GAA850 conf inactive
O=[N+]([O-])c1ccc(Sc2cccc3cccnc23)cc1	FXN GAA850 act 9.3 | GAA30 FXN cntr 83 | FXN GAA850 conf 30
Cc1ccc(Cn2c(/C=C/c3ccco3)nc3ccccc32)cc1	hcDAF-12 act 6.3, FXN GAA850 act 8.0 | GAA30 FXN cntr 109 | FXN GAA850 conf 44
CCOC(=O)c1c(CSc2ccc(C)cc2)n(C)c2cc(Br)c(O)c(CN(C)C)c12	FXN GAA850 act 11 | GAA30 FXN cntr inactive | FXN GAA850 conf 15
Cc1c(CCOC(=O)C23CC4CC(CC(C)(C4)C2)C3)sc[n+]1CC(=O)c1ccccc1	FXN GAA850 act 8.3 | GAA30 FXN cntr 31 | FXN GAA850 conf 20
CC1S/C(=N/N=C2CCC(C(C)(C)C)CC2)NC1=O (stereo unspecified)	hgDAF-12 ag 12, FXN GAA850 act 14 | GAA30 FXN cntr 28 | FXN GAA850 conf 7.6
COc1ccc(C2=NN(c3ccc(C(=O)O)cc3)C(c3ccc(OC)c(OC)c3)C2)cc1 (stereo unspecified)	FXN GAA850 act 11 | GAA30 FXN cntr 31 | FXN GAA850 conf 19
O=C(CSc1nnnn1-c1ccc(F)cc1)c1ccc(O)c(O)c1	FXN GAA850 act 12 | GAA30 FXN cntr 31 | FXN GAA850 conf 17
OC[C@H]1O[C@@H](c2nc(-c3ccc4[nH]ccc4c3)no2)[C@H](O)[C@@H](O)[C@H]1O	none (no result: DAX1 inh-1)
COc1ccc(OC)c(NC(=O)CCNC(=O)c2ccco2)c1	none
COc1ccc(N2C(=O)N3[C@H](c4ccc(Cl)cc4)[C@@H]4C(=O)N(C5CCCCC5)C(=O)[C@@H]4[C@]3(Cc3ccc(Cl)cc3)C2=O)cc1	FXN GAA850 act 7.9 | GAA30 FXN cntr 31 | FXN GAA850 conf 12
Cc1c(CCC(=O)NCC(=O)O)c(=O)oc2cc3occ(-c4ccccc4)c3cc12	FXN GAA850 act 9.4 | GAA30 FXN cntr inactive | FXN GAA850 conf inactive
C=CCOc1ccc2c(c1)C(=NO)c1cc(OCC=C)ccc1-2	FXN GAA850 act 8.0 | GAA30 FXN cntr 32 | FXN GAA850 conf 20
COc1ccc(CN2C(=O)[C@@](O)(c3cccn3C)c3cc(F)ccc32)cc1	none (no result: DAX1 inh-1, FXN GAA850 act)
CCCn1nc(C(=O)N2CCN(S(=O)(=O)c3ccc(C)c(C)c3)CC2)c2ccccc2c1=O	none
CCCCCn1c(CN2CCN(c3cccc(Cl)c3)CC2)nc2c1c(=O)[nH]c(=O)n2C	FXN GAA850 act 8.5 | GAA30 FXN cntr inactive | FXN GAA850 conf inactive
O=C1CSc2ccc(C(=O)NCCC3=CCCCC3)cc2N1	FXN GAA850 act 7.8 | GAA30 FXN cntr 76 | FXN GAA850 conf 24
